About 1,000 (0.67%) of roughly 150,000 compounds were called active. The sample holds actives, similar compounds and a random draw of the others, so the mix is not that of the screen. No stated cut-off is given here; in the data, active means % elongation below about 90%; inactive means the rest, inconclusive results apart.

Our source for the % elongation and z-score values is PubChem BioAssay AID588519 (ICCB-Longwood Screening Facility, Harvard Medical School, 2011).

This experiment deals with Genome polyprotein (Poliovirus type 1 (strain Mahoney)) (UniProt P03300). In words: poliovirus RdRp elongation inhibitors, primary screen, biochemical, fluorescence polarization, total intensity (AID 588519). On z-score: compound at 16.7 µg/mL. Conditions: poliovirus polymerase elongation, stronger effect = lower value; for % elongation: compound at 16.7 µg/mL; for z-score: measured here: FP z-score.
Where [1] appears, read: measured here: total intensity read-out.

Genome polyprotein (Poliovirus type 1 (strain Mahoney)), sequence (P03300 1749-2209 limits assumed): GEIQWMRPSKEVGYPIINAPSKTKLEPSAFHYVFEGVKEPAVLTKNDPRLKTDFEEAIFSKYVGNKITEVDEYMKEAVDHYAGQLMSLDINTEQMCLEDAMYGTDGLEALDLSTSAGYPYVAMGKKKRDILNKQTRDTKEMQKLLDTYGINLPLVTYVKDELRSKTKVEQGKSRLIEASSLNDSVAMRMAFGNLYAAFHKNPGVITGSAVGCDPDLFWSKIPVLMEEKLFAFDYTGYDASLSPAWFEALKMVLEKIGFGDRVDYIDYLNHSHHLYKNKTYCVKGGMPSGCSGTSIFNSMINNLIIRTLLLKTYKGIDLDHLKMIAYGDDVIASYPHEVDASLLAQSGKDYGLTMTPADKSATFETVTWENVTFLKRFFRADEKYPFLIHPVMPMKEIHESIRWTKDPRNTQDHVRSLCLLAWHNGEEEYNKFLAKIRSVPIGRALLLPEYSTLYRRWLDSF

Turning to `CCCCN(C)C(=O)C1CCCN(c2nnc(C)c3c(C)n(-c4ccccc4)nc23)C1` (stereo not given), the % elongation is 101% (inactive) and the z-score came to -0.1. Further, under setting [1], the % elongation was found to be 103%.
In the same order, the values of `COc1ccc(OC)c(C(=O)c2ccc(C(=O)O)cc2)c1` are 102% (inactive), 0.4 and 100%.
As to `O=C(ON1C(=O)CCC1=O)c1ccccc1`, the % elongation was 80% (active) and the z-score was -2.1. Besides, the % elongation under setting [1] came out at 89%.
Turning to `Cc1nc(N(CC(=O)OC2CC(C)CCC2C(C)C)S(=O)(=O)c2ccc(N)cc2)c(C)n1N` (stereo not given), the % elongation is 102% (inactive) and the z-score is 0.1. Besides, the % elongation under setting [1] was found to be 92%.
The matching figures for `N#CSc1ccc(N)c(Br)c1`: 75% (active), -3.8 and 83%.
In the same order, the values of `Cc1ccc(Cn2nc(C)c(/C=C/C(=O)OCc3nc4ccccc4c(=O)n3CC#N)c2C)cc1` are 108% (inactive), 0.9 and 119%.
In the same order, the values of `O=C(C1CCN(S(=O)(=O)c2ccc3[nH]c4c(c3c2)CCCCC4)CC1)N1CCCC1` are 100% (inactive), -1 and 97%.
Regarding `CCOC(=O)C1=C(C)NC(=O)NC1c1ccccc1` (stereo not given), the % elongation was 101% (inactive) and the z-score was -0.1. Moreover, the % elongation under setting [1] was determined as 102%.
In the same order, the values of `O=C(CSc1nnc(-c2c[nH]c3ccccc23)o1)NCC1CN(Cc2ccccc2)CCO1` (stereo not given) are 105% (inactive), 0.1 and 109%.
Regarding `O=S(=O)(c1cc(S(=O)(=O)C(F)(F)F)c(Cl)c(S(=O)(=O)C(F)(F)F)c1)C(F)(F)F`, the % elongation is 98% (inactive) and the z-score was -0.2. The % elongation under setting [1] is 95%.
In the same order, the values of `CCOc1cc(C2C(C(=O)OC)=C(C)NC3=C2C(=O)c2ccccc23)ccc1O` (stereo not given) are 112% (inactive), 0.2 and 113%.
The matching figures for `O=C(COC(=O)c1cc(=O)[nH]c2ccccc12)NCc1ccco1`: 107% (inactive), 0.6 and 101%.
Regarding `O=c1c(Cl)c(Cl)cnn1-c1nc2ccccc2[nH]1`, the % elongation is 48% (active) and the z-score is -5.8. Also, the % elongation under setting [1] amounted to 58%.
Turning to `N#CCCn1c(SCC(=O)NCCSc2ccc(Cl)cc2)nc2ccccc21`, the % elongation was 101% (inactive) and the z-score came to -0.2. Moreover, under setting [1], the % elongation was 104%.
In the case of `CN1CCc2c(c(S)[nH]c(=S)c2C#N)C1`, the % elongation is -17% (active) and the z-score was -18.2. In addition, under setting [1], the % elongation worked out at 48%.
For the compound `O=C(O)/C(=C/C(=O)c1ccccc1)Nc1ccc(OC(F)(F)F)cc1`, the % elongation was 103% (inactive) and the z-score was 0. In addition, under setting [1], the % elongation was 111%.
In the same order, the values of `CCN(C(=O)CN1CCCCC1)c1nc2ccc(C)cc2s1` are 102% (inactive), -0.3 and 103%.
Regarding `C=CCSc1nnc(NC(=O)CCNS(=O)(=O)c2ccccc2)s1`, the % elongation is 103% (inactive) and the z-score is 0.2. In addition, the % elongation under setting [1] was 107%.
The matching figures for `O=C1CCCCCN1Cc1nnc(SCN2C(=O)c3ccccc3C2=O)n1-c1ccccn1`: 106% (inactive), 0.4 and 100%.
The matching figures for `O=C(/C=C/c1c(Cl)nc2sccn12)NCc1ccc2c(c1)OCO2`: 97% (inactive), -0.6 and 102%.
In the same order, the values of `Cc1ccc(Cn2c(CNC(=O)c3ccccc3)nc3ccccc32)cc1` are 100% (inactive), -0.3 and 104%.
Regarding `CCN1CCN(C2=Nc3c(Cl)cc(Cl)c4cccc2c34)CC1`, the % elongation is 45% (inactive) and the z-score is -6.5. Moreover, the % elongation under setting [1] was determined as 247%.
In the same order, the values of `O=C(Nc1sc2c(c1C(=O)NCCc1ccccc1)CCC2)c1ccco1` are 103% (inactive), 0.4 and 105%.
In the same order, the values of `Clc1nc2ccccc2c(N2CCCCC2)c1CNC1CC1` are 104% (inactive), 0.8 and 105%.
In the same order, the values of `O=C(NNc1ncnc2ccccc12)c1ccncc1` are 106% (inactive), 0.6 and 101%.
On to `CC(=O)Nc1nc2ccccc2n1Cc1ccc(C)cc1`, for which the % elongation is 100% (inactive) and the z-score is -0.7. Under setting [1], the % elongation turned out to be 102%.
Regarding `CCN(C(=O)c1sc2nc3n(c(=O)c2c1C)CCCC3)c1ccccc1`, the % elongation is 100% (inactive) and the z-score is -1.2. Besides, the % elongation under setting [1] worked out at 100%.
In the same order, the values of `O=C(Sc1ccc(Oc2ccc(SC(=O)c3ccco3)cc2)cc1)c1ccco1` are 44% (active), -11.5 and 51%.
The matching figures for `CC[n+]1c(C)n(-c2ccccc2)c2ccc(N)cc21`: 102% (inactive), 0.2 and 106%.
In the same order, the values of `Cc1c(NC(=O)Cc2ccc(S(=O)(=O)N3CCCCC3)cc2)c(=O)n(-c2ccccc2)n1C` are 102% (inactive), -0.1 and 108%.
